Experimental data published in PubChem BioAssay (Tox21).
Records with an inconclusive call do not appear. Calls of active or inactive are those of the source. Unless noted, calls come from the whole dose curve; as a rule, active = well fitted curve in the direction sought with a large enough effect in the repeat runs; inconclusive = weak or mixed curves; inactive = no such curve, though single readings can be large; an effect the other way counts as inactive or inconclusive.

Columns and labels:
[1] = qHTS assay to identify small molecule antagonists of the peroxisome proliferator-activated receptor gamma (PPARg) signaling pathway - cell viability counter screen (AID 743194); note: nearly all actives have a fitted effect of over 55% in size
In short: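 Viability was measured as CellTiter-Glo luminescence in GeneBLAzer PPARg UAS-bla HEK293H cells. These cells had been exposed 17 h at 37 C to compounds together with rosiglitazone at 50 nM final, with the beta-lactamase readout taken in the same wells.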

[2] = qHTS assay for small molecule agonists of the antioxidant response element (ARE) signaling pathway (AID 743202; active = well fitted activation curve with a large enough effect in the signal ratio in the repeat runs, not every such curve was filed as active; the % refers to the signal ratio)
In short: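 An ARE-responsive beta-lactamase gene stably integrated in HepG2 cells serves as reporter. After 5 h plating and 16 h compound incubation at 37 C, fluorescence of the B/G FRET substrate was measured.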

[3] = qHTS assay for small molecule agonists of the antioxidant response element (ARE) signaling pathway - cell viability counter screen (AID 743203; calls by dose curve; note: nearly all actives have a fitted effect of over 55% in size)
In short: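 Following 16 hrs of compound treatment at 37C, HepG2 cells with an ARE-controlled beta-lactamase gene were lysed with CellTiter-Glo. Luminescence was read after 30 min at room temperature.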

[4] = qHTS assay for small molecule activators of the heat shock response signaling pathway - cell viability counter screen (AID 743209); note: nearly all actives have a fitted effect of over 50% in size
In short: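 Readout: CellTiter-Glo luminescence, 30 min at room temperature. System: HSE-bla HeLa cells, 1500/well, plated overnight. Treatment: compounds in DMSO, 5 h at 37 C.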

[5] = qHTS assay for small molecule activators of the heat shock response signaling pathway (AID 743210; active = well fitted activation curve with a large enough effect in the signal ratio in the repeat runs, with a control signal flat, not every such curve was filed as active; the % refers to the signal ratio;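 note: HeLa cells with beta-lactamase reporter driven by heat shock elements; series mostly up to about 63 µM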)
In short: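 In HSE-bla HeLa cells, 5 h compound incubation (37 C) precedes addition of LiveBLAzer B/G substrate; after 2.5 h at room temperature, fluorescence intensity indicates reporter induction.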

[6] = qHTS assay to identify small molecule agonists of the peroxisome proliferator-activated receptor delta (PPARd) signaling pathway - cell viability counter screen (AID 743211); note: nearly all actives have a fitted effect of over 55% in size
In short: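 Luminescent ATP viability assay (CellTiter-Glo, 30 min RT) in UAS-bla HEK293H cells carrying the PPAR delta reporter construct, 3000 cells/well, after a 17 h compound treatment at 37 C.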

[7] = biological target: Peroxisome proliferator-activated receptor delta (Homo sapiens) (UniProt Q03181); assay: qHTS assay to identify small molecule agonists of the peroxisome proliferator-activated receptor delta (PPARd) signaling pathway (AID 743212; calls by dose curve)
Peroxisome proliferator-activated receptor delta (Homo sapiens), sequence (Q03181 whole entry, looked up): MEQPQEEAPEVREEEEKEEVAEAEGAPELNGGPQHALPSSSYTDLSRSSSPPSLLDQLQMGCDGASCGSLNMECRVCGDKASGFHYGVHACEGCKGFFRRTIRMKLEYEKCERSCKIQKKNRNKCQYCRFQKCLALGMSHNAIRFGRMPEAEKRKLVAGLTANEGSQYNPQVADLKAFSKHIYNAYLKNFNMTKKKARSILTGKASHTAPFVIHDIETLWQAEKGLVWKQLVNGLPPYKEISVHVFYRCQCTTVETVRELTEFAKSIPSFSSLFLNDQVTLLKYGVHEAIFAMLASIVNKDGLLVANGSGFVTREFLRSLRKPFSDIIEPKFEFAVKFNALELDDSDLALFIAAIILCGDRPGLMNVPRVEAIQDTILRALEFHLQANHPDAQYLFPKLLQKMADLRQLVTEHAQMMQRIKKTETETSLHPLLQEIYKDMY
In short: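 HEK293H UAS-bla reporter cells, human PPARd system; compounds delivered in DMSO after 5 h plating, then at 37 C. Beta-lactamase FRET read, 2 h RT substrate step.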

[8] = qHTS assay to identify small molecule antagonists of the peroxisome proliferator-activated receptor delta (PPARd) signaling pathway - cell viability counter screen (AID 743213); note: nearly all actives have a fitted effect of over 50% in size
In short: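 CellTiter-Glo was added to PPARd-bla HEK293H wells following 17 h compound treatment in the presence of 300 nM L165041. Luminescence was recorded after 30 min at room temperature.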

[9] = biological target: Peroxisome proliferator-activated receptor delta (Homo sapiens) (UniProt Q03181); assay: qHTS assay to identify small molecule antagonists of the peroxisome proliferator-activated receptor delta (PPARd) signaling pathway (AID 743215; active = well fitted inhibition curve with a large enough effect in the signal ratio in the repeat runs, not every such curve was filed as active; the % refers to the signal ratio;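 note: cells stimulated with agonist L165041 at 300 nM final during compound exposure; series mostly up to about 62 µM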)
In short: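 HEK293H UAS-bla, PPARd; agonist L165041 300 nM final with cpd in DMSO; 37 C 17 h; FRET substrate, RT 2 h; fluorescence intensity.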

[10] = biological target: Bile acid receptor (Homo sapiens) (UniProt Q96RI1); assay: qHTS assay to identify small molecule antagonists of the farnesoid-X-receptor (FXR) signaling pathway (AID 743217; active = well fitted inhibition curve with a large enough effect in the signal ratio in the repeat runs, not every such curve was filed as active; the % refers to the signal ratio)
Bile acid receptor (Homo sapiens), sequence (Q96RI1 whole entry, looked up): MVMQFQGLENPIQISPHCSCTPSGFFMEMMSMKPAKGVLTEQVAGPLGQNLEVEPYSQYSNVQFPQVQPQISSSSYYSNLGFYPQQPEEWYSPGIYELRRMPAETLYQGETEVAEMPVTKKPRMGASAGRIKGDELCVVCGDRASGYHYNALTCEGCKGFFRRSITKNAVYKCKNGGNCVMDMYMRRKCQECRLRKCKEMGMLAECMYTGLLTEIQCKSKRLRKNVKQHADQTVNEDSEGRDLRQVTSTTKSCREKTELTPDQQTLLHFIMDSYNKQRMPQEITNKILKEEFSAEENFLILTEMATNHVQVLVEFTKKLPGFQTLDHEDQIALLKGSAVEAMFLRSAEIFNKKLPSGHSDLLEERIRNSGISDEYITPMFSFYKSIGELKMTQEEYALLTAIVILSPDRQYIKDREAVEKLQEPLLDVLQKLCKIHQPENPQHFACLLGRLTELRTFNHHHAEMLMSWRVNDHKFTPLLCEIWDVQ
In short: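 GeneBLAzer FXR-UAS-bla HEK 293T, CDCA-stimulated (50 uM final). Compound treatment 16 h, 37 °C. Detection: beta-lactamase cleavage of B/G FRET substrate, fluorescence.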

[11] = qHTS assay to identify small molecule agonists of the farnesoid-X-receptor (FXR) signaling pathway - cell viability counter screen (AID 743218); note: nearly all actives have a fitted effect of over 45% in size
In short: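 Parallel cytotoxicity test: compound-treated (16 h, 37 C) HEK 293T FXR-bla reporter cells were lysed with CellTiter-Glo and luminescence recorded.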

[12] = biological target: Bile acid receptor (Homo sapiens) (UniProt Q96RI1); assay: qHTS assay to identify small molecule agonists of the farnesoid-X-receptor (FXR) signaling pathway (AID 743220; active = well fitted activation curve with a large enough effect in the signal ratio in the repeat runs, not every such curve was filed as active; the % refers to the signal ratio)
In short: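 Beta-lactamase reporter under UAS control in GeneBLAzer FXR HEK 293T cells (5000/well) measured with LiveBLAzer FRET substrate after 2 h at room temperature. Compound exposure lasted 16 h at 37C.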

[13] = qHTS assay to identify small molecule antagonists of the farnesoid-X-receptor (FXR) signaling pathway - cell viability counter screen (AID 743221; active = well fitted cell-killing curve with a large enough effect in the repeat runs, not every such curve was filed as active; note: nearly all actives have a fitted effect of over 50% in size)
In short: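 In GeneBLAzer FXR-UAS-bla HEK 293T cells stimulated with 50 uM chenodeoxycholic acid (final), compounds acted for 16 h at 37 C. Viability was assessed afterwards by CellTiter-Glo luminescence.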

[14] = biological target: Vitamin D3 receptor (Homo sapiens) (UniProt P11473); assay: qHTS assay to identify small molecule agonists of the vitamin D receptor (VDR) signaling pathway (AID 743222; calls by dose curve)
Vitamin D3 receptor (Homo sapiens), sequence (P11473 whole entry, looked up): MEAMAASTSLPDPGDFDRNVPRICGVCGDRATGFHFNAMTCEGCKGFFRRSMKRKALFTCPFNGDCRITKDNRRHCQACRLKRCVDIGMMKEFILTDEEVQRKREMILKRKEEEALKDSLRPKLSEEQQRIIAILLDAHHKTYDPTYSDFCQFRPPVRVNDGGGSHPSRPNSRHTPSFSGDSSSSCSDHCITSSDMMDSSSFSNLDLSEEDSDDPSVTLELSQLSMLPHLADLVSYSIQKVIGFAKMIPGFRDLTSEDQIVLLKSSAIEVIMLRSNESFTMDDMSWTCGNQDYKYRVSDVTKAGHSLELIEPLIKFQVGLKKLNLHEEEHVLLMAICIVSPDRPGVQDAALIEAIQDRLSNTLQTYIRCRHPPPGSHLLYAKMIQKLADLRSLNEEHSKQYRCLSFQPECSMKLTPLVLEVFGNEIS
In short: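 In VDR-bla cells, compound-induced beta-lactamase expression is quantified by FRET substrate fluorescence. Treatment lasts 16 h at 37C; substrate develops 2 h at room temperature.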

[15] = biological target: Vitamin D3 receptor (Homo sapiens) (UniProt P11473); assay: qHTS assay to identify small molecule antagonists of the vitamin D receptor (VDR) signaling pathway (AID 743223; active = well fitted inhibition curve with a large enough effect in the signal ratio in the repeat runs, not every such curve was filed as active; the % refers to the signal ratio)
In short: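 Agonist 1alpha,25-dihydroxyvitamin D3 (3 nM in well) was added with each compound to VDR-bla cells preincubated 4 h. Cells stood 16 h at 37C, then FRET substrate 2 h at room temperature; fluorescence intensity recorded.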

[16] = biological target: Peroxisome proliferator-activated receptor gamma (Homo sapiens) (UniProt P37231); assay: qHTS assay to identify small molecule antagonists of the peroxisome proliferator-activated receptor gamma (PPARg) signaling pathway (AID 743191; calls by dose curve; note: series mostly up to about 63 µM; nearly all actives have a fitted effect of over 30% in size)
Peroxisome proliferator-activated receptor gamma (Homo sapiens), sequence (P37231 whole entry, looked up): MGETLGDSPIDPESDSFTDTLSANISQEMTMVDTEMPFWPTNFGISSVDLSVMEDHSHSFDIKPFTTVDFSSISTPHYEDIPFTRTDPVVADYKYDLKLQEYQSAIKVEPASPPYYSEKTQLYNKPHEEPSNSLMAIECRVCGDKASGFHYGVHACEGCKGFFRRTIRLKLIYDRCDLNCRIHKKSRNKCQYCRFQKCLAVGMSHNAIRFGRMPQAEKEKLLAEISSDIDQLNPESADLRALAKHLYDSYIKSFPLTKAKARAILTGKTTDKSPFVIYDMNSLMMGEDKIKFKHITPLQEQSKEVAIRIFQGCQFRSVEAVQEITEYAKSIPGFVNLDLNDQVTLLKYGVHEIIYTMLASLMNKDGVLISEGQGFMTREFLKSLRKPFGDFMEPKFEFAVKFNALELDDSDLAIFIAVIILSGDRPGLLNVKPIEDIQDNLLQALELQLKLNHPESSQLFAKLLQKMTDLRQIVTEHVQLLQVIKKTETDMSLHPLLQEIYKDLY
In short: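 Beta-lactamase reporter under UAS control in HEK293H PPARg-bla cells; compound treatment 17 h at 37C. Read-out: fluorescence intensity after 1 h room-temperature incubation with LiveBLAzer B/G FRET substrate.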

[17] = qHTS assay to identify aromatase inhibitors - cell viability counter screen (AID 743084);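 note: cells stimulated with testosterone during compound exposure; nearly all actives have a fitted effect of over 55% in size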; note: potency is the fitted concentration of half-maximal effect
[18] = biological target: Peroxisome proliferator-activated receptor gamma (Homo sapiens) (UniProt P37231); assay: qHTS assay to identify small molecule agonists of the peroxisome proliferator-activated receptor gamma (PPARg) signaling pathway (AID 743094; active = well fitted activation curve with a large enough effect in the signal ratio in the repeat runs, not every such curve was filed as active; the % refers to the signal ratio)
In short: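 Compounds dissolved in DMSO were added to PPARg UAS-bla HEK293H cells for 17 h at 37C, and reporter expression was quantified by fluorescence intensity after 1 h with LiveBLAzer B/G FRET substrate.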

[19] = qHTS assay to identify small molecule that activate the aryl hydrocarbon receptor (AhR) signaling pathway - cell viability counter screen (AID 743086);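 note: HepG2 liver cells carrying the AhR DRE luciferase reporter; series mostly up to about 70 µM; nearly all actives have a fitted effect of over 45% in size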
In short: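 Cytotoxicity counter screen: CellTiter-Fluor signal (30 min, 37 C) in 4000 HepG2 cells/well carrying the DRE-luciferase reporter, following 24 h compound exposure at 37 C.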

[20] = biological target: Aryl hydrocarbon receptor (Homo sapiens) (UniProt P35869); assay: qHTS assay to identify small molecule that activate the aryl hydrocarbon receptor (AhR) signaling pathway (AID 743085);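 note: HG2L7.5c1 human HepG2 liver cells with stably integrated DRE-driven firefly reporter; series mostly up to about 70 µM; nearly all actives have a fitted effect of over 15% in size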
Aryl hydrocarbon receptor (Homo sapiens), sequence (P35869 whole entry, looked up): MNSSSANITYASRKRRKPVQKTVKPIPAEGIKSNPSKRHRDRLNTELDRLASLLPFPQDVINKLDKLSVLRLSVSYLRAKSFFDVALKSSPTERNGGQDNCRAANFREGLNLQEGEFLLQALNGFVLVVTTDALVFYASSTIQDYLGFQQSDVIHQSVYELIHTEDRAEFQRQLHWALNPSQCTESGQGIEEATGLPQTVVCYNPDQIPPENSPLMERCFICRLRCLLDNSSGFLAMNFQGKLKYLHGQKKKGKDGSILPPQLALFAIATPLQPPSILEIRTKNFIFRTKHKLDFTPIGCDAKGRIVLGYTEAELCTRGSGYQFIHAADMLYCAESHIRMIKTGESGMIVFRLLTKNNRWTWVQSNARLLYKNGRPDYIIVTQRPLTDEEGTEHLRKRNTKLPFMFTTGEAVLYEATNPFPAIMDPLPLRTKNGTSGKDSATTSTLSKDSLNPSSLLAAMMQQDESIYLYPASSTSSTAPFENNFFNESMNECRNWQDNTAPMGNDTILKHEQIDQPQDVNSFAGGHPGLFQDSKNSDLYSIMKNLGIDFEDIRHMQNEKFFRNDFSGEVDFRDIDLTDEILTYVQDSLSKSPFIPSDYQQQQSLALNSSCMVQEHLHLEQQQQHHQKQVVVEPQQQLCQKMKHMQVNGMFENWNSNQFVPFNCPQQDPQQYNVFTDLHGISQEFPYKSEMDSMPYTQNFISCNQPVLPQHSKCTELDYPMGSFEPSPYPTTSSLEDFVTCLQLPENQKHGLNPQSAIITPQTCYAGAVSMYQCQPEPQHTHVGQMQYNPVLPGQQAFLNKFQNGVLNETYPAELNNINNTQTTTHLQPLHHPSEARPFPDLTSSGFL
In short: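 24 h compound exposure, 37C, HepG2-derived HG2L7.5c1 cells with DRE-responsive luciferase. Readouts: fluorescence viability, then luminescence at room temperature after 30 min.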

Measured: Potency

CCCCC(CC)CNC(=O)CC(C)OC(=O)CCC(=O)O (stereo unspecified)
not listed: [16] | [17] | [18] | [19] | [20]
inactive: all other assays above

Nc1ccc(C(=O)OCC(O)CO)cc1 (stereo unspecified)
not listed: [7] | [9] | [10] | [12] | [17] | [18] | [19] | [20]
inactive: all other assays above

CC(C)COC(=O)COc1ccc(Cl)cc1Cl
not listed: [1] | [3] | [6] | [16] | [19] | [20]
inactive: all other assays above

C[Si]1(C)N[Si](C)(C)N[Si](C)(C)N1
inactive: [17] | [19] | [1] | [2] | [3] | [4] | [5] | [8] | [11] | [13]

Cc1cccc(NC(=S)N(C)C)c1
not listed: [3] | [5] | [7] | [9] | [16] | [17] | [18] | [20]
inactive: all other assays above

COc1cc([N+](=O)[O-])ccc1N
not listed: [1] | [7] | [9] | [11] | [15] | [16] | [17] | [19]
inactive: all other assays above

Cc1nc2n(c(=O)c1CCN1CCC(C(=O)c3ccc(F)cc3)CC1)CCS2
inactive: [16] | [1] | [4] | [8] | [9] | [10] | [11] | [12] | [13] | [14] | [15]

CCCCCCCCCCCCCCCCCCN(C)C
not listed: [10] | [12] | [16] | [17] | [18] | [19] | [20]
inactive: all other assays above

CC1=NN(c2ccc(S(=O)(=O)O)cc2)C(=O)C1N=Nc1ccccc1 (stereo unspecified)
active: [17] 54.5 µM
not listed: [2] | [8] | [10] | [12] | [15] | [19] | [20]
inactive: all other assays above

c1ccccc1
not listed: [3] | [17] | [18] | [19] | [20]
inactive: all other assays above

CC(C)COC(=O)/C=C/c1ccccc1
not listed: [8] | [16] | [17] | [18] | [20]
inactive: all other assays above

CCOC(=O)C(=O)c1csc(NC=O)n1
not listed: [16] | [17] | [18] | [19] | [20]
inactive: all other assays above

C/C=C(\C)C(=O)OCC/C=C\CC
not listed: [3] | [5] | [16] | [17] | [18] | [20]
inactive: all other assays above

CC(=O)N1CCN(c2ccc(O)cc2)CC1
inactive: [16] | [1] | [3] | [4] | [5] | [6] | [8] | [11] | [13] | [15]
